In PubChem BioAssay (EPA / NIEHS):
Records with an inconclusive call do not appear. The source made the active and inactive calls. Rule for the calls: active = hit-call score of the fitted dose curve at least 0.9, where 1 is the maximum; inconclusive = response in the unintended direction; inactive = score below 0.9.

Experiments:
[1] = target: Luciferin 4-monooxygenase (Photinus pyralis) (UniProt P08659); test: CCTE_Simmons_QuantiLum_inhib_2: CCTE's Firefly Luciferase Inhibition Assay, Simmons Lab (AID 2283767);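 for AC50: potency for inhibitors that lower luciferase luminescence relative to DMSO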
Luciferin 4-monooxygenase (Photinus pyralis), sequence (P08659 whole entry, looked up): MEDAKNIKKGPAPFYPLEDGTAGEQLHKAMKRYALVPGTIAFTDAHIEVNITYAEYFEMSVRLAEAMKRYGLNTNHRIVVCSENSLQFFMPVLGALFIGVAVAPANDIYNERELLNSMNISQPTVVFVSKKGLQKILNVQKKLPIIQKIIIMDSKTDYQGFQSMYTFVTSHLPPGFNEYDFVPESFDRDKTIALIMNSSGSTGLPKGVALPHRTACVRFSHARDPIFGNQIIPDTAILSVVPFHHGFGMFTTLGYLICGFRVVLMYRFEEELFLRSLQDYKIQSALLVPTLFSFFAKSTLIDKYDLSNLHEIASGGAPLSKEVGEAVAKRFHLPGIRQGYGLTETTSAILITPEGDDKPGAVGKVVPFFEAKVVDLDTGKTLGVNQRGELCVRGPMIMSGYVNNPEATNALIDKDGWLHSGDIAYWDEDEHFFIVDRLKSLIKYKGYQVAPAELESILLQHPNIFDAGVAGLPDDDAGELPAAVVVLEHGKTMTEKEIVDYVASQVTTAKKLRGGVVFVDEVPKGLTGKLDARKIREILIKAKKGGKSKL
Procedure, shortened: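 Eight-point titrations of each chemical, 5 nM–87.5 uM final in 0.5% DMSO, were run in three biological replicates against recombinant luciferase for 30 min at 37C. Bioluminescence signal loss, read on reagent injection, gave the inhibition endpoint.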

[2] = test system: chicken Androgen Receptor (AR), gene 422165; test: ATG_chAR_XSP1: Attagene TRANS-FACTORIAL Multi-Species (XSP1) HepG2 Assay for chicken Androgen Receptor (AR) (AID 2283768)
Procedure, shortened: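 Reporter mRNA read by RT-PCR with fluorescent labelling and capillary electrophoresis 24 h after chemical dosing of transiently transfected HepG2 cells. Chicken AR-Gal4 chimera, partially stimulated with 3 nM 6-alpha-fluorotestosterone; activity fitted upward relative to DMSO.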

[3] = test system: frog Androgen Receptor (AR), gene 399456; test: ATG_frAR_XSP1: Attagene TRANS-FACTORIAL Multi-Species (XSP1) HepG2 Assay for frog Androgen Receptor (AR) (AID 2283770)
[4] = target: zebrafish Estrogen Receptor (ESR1), esr1 (gene 259252) (UniProt P57717); test: ATG_zfER1_XSP1: Attagene TRANS-FACTORIAL Multi-Species (XSP1) HepG2 Assay for zebrafish Estrogen Receptor (ESR1) (AID 2283772)
zebrafish Estrogen Receptor (ESR1), esr1 (gene 259252), sequence (P57717 whole entry, looked up, the tested form may be a part): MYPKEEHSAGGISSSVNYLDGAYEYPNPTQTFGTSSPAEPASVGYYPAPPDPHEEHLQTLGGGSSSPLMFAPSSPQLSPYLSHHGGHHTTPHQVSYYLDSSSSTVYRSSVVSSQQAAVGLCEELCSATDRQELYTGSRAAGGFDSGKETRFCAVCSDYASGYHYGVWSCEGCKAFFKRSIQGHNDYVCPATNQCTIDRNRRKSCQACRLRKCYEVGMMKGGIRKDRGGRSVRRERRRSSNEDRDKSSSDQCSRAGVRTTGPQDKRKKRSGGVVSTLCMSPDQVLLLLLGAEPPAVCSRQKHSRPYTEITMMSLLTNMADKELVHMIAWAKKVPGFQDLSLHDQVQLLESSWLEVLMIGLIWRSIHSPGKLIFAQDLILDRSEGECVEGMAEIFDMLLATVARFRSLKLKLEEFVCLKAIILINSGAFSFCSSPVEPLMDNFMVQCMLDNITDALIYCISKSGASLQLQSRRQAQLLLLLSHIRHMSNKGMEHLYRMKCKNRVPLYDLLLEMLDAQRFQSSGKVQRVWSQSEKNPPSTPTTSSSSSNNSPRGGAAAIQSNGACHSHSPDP
Procedure, shortened: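 HepG2 cells were transiently transfected with multiplexed GAL4-UAS reporter units driven by chimeric NR-GAL4 proteins, dosed for 24 h with 3 nM 6-alpha-fluorotestosterone present, and reporter mRNA quantified by RT-PCR and capillary electrophoresis versus DMSO.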

[5] = test system: zebrafish Estrogen Receptor (ESR2B), gene 317733; test: ATG_zfER2b_XSP1: Attagene TRANS-FACTORIAL Multi-Species (XSP1) HepG2 Assay for zebrafish Estrogen Receptor (ESR2B) (AID 2283773)
Procedure, shortened: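 Medium contained 3 nM 6-alpha-fluorotestosterone. Reporter mRNA induction by exogenous zebrafish ER2b-Gal4 chimera was read 24 h post-dose in transiently transfected HepG2 cells, using RT-PCR, fluorescent labelling, HpaI digestion and capillary electrophoresis.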

[6] = test system: frog Estrogen Receptor (ESR2), gene 100174814; test: ATG_frER2_XSP1: Attagene TRANS-FACTORIAL Multi-Species (XSP1) HepG2 Assay for frog Estrogen Receptor (ESR2) (AID 2283774)
Procedure, shortened: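 Reporter mRNA from a multiplexed TRANS system, measured by RT-PCR with fluorescent labelling and capillary electrophoresis, 24 hours after chemical exposure. Human HepG2 liver cells carried exogenous frog ER-Gal4 chimera; medium included 3 nM 6-alpha-fluorotestosterone; increases versus DMSO analysed.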

With CCCCCCCC[N+](C)(CCCCCCCC)CCCCCCCC the AC50 [1] was 86 µM (active).
In the case of C1=Cc2ccccc2C1, the outcome [1] is reported as “inactive”.
For O=C(c1ccc(O)cc1)c1ccc(O)cc1O, the AC50 [2] was 1.56 µM (active), the AC50 [3] was 2.78 µM (active) and the AC50 [4] was 1.76 µM (active). For the same compound, the AC50 [5] was 1.23 µM (active) and the AC50 [6] was 0.729 µM (active).
